# FLuc modulator = firefly luciferase modulation, counter-screen for miR-21 project | 360,000 compounds, 6.9% hits | Potency, µM (top dose mostly 57.5 µM), without a hit: top-dose activity change, negative = inhibition, hits mostly inhibitors | purified FLuc, Km substrates, luminescence inhibition | P08659;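 also: plate controls were vehicle for no effect and reference inhibitor for full effect; nearly all actives have a fitted effect of over 55% in size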
# Target sequence (P08659 whole entry, looked up): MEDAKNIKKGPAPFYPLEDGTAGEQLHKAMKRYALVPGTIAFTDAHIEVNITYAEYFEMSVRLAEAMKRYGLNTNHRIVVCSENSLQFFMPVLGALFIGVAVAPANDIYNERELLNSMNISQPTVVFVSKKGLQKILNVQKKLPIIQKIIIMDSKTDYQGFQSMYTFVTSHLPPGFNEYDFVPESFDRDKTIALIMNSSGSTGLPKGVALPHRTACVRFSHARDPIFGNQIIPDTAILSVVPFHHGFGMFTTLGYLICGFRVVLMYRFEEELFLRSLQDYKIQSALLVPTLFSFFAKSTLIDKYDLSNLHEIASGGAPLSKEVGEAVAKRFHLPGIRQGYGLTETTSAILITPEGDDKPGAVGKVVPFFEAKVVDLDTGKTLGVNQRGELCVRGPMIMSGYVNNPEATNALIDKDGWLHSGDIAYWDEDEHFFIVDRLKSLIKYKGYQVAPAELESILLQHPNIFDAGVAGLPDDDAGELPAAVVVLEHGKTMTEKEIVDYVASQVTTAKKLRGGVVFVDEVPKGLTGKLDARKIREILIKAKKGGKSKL
#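 Biochemical qHTS of compounds, final roughly 60 µM downward over six points, against 10 nM purified firefly luciferase using Km concentrations of substrates (10 uM D-luciferin, 10 uM ATP) in Tris acetate pH 7.5 buffer; luminescence output.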
# Rab9 promoter act = activators of Rab9 promoter; Potency, µM (doses to about 9.22 µM), inactives show top-dose activation, negative = inhibition, most hits filed as activators; Huh7 Rab9 promoter-luciferase reporter, luminescence, 24 h; 320,000 compounds, 2.8% hits; AID 485297; also: % of control where 0% means no effect; nearly all actives have a fitted effect of over 60% in size
#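 Luminescence from Amplite-detected luciferase (10 minutes, ambient) reports Rab9 promoter activation. Before that, stable Rab9-luciferase Huh7 cells (1500/well, reduced-serum OP-MEM I plus 10% FBS) were exposed to compound for 24 hours at 37C.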
# ELG1 genotox = inducers of genotoxicity in HEK293T ELG1-luciferase cells; HEK293T ELG1-luciferase reporter, luminescence, 16 h; Potency, µM (titrated, usually from 46 µM), for the others: at the top dose activity change, positive = activation, hits mostly activators; 330,000 compounds, 1.3% hits; also: % of control where 0% means no effect; nearly all actives have a fitted effect of over 60% in size
#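 Screening used a luciferase reporter fused to human ELG1 in HEK293T cells. Luminescence was read on a CCD plate imager after 16 hr exposure and 30 min ONE-Glo incubation.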
# KinaseGlo FLuc = Kinase-Glo luciferase inhibition (counter-screen); AID 1379; Q27757; Potency, µM (highest dose often 38.3 µM), inactives show at the top dose activity change, negative = inhibition, most hits filed as inhibitors; Kinase-Glo luciferase, ATP luminescence, 8 min; 200,000 compounds, 0.28% hits; also: % is scaled to controls: 0 for no effect and ±100 for the full control effect; nearly all actives have a fitted effect of over 60% in size
#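 Recombinant Kinase-Glo luciferase, 10 uM ATP (linear range), luciferin; imidazole pH 7.2 / KCl / MgCl2 / Tween / BSA buffer; 8 min RT; luminescence.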
# SMN2 splice up = enhancers of SMN2 splice variant expression. HEK293 SMN2-luciferase splicing reporter, luminescence, 30-36 h. Potency, µM (titrated, usually from 46.1 µM), without a hit: at the top dose activity change, positive = activation, usual class: activators. 210,000 compounds, 2.8% hits. AID 1458; also: % of control where 0% means no effect; nearly all actives have a fitted effect of over 55% in size
#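 HEK293 cells carry an SMN2 minigene-luciferase reporter in which exon 7 inclusion puts luciferase in frame. Cells were seeded at 2000 cells/well, attached for 10-12 hours, then exposed to compounds for 30-36 hours at 37C before ONE-Glo luminescence.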
# NPC1 prom act = activators of NPC1 promoter; Huh7 NPC1 promoter luciferase reporter, 24 h; Potency, µM (highest dose often 9.22 µM), without a hit: top-dose activation, usual class: activators; 320,000 compounds, 2.4% hits; AID 485313; also: % of control where 0% means no effect; nearly all actives have a fitted effect of over 60% in size
#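 Cells: Huh7 expressing luciferase under the NPC1 promoter, 1500/well. Seeded 2 h, compound added, incubated 24 h at 37 °C. Luciferase reagent, 10 min ambient, then luminescence.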
# * marks the source's active call; other numbers are inactive results; ? = inconclusive; nt = not tested or not shown; [ ] = remark or other dose. Shown are actives, neighbours in structure and some others; about 7.4% of the full set was active somewhere. Calls follow the shape of the dose curve; as a rule, active = well fitted curve in the direction sought with a large enough effect; inconclusive = small, poorly fitted or top-dose-only effect, or another doubt; inactive = no such curve, though single readings can be large; an effect the other way counts as inactive or inconclusive. Potency is read from the fitted curve at half-maximal effect.
SMILES,FLuc modulator,Rab9 promoter act,ELG1 genotox,KinaseGlo FLuc,SMN2 splice up,NPC1 prom act
O=C(COC(=O)c1cccc(-n2cnnn2)c1)c1ccc(F)cc1,17µM*,2.8µM*,?,nt,nt,3.2µM*
O=C(Nc1ccc(C(=O)O)cc1)/C(=C\C=C\c1ccccc1)NC(=O)c1ccccc1Br,0.17µM*,3.2µM*,1%,nt,nt,2µM*
CN(C)Cc1c(O)ccc2c1O/C(=C\C=C\c1ccccc1)C2=O,13µM*,1%,-9%,nt,nt,0%
Cc1cc(/C=N/n2cnnc2)c(C)n1-c1ccccc1,?,-1%,7%,-2%,22%,4%
CCOc1ccc(CCNC(=O)CN2N=C(c3ccccc3)CCC2=O)cc1OCC,-4%,nt,nt,nt,nt,nt
Nc1nc(N)nc(-c2ccc(Cl)c(Cl)c2)n1,4.8µM*,?,7%,nt,nt,2µM*
CCOC(=O)C1(Cc2cccc(Cl)c2)CCCN(C(=O)c2cc(C(C)C)nn2C)C1 (centres undefined),-7%,16%,-8%,nt,nt,4%
Cc1ccc(N=Cc2c(O)c3ccccc3oc2=O)c(C)c1,0.21µM*,1%,4%,nt,nt,-3%
Cc1cc(NC(=O)c2n[nH]c(=O)c3ccccc23)ccc1Br,5%,5µM*,?,nt,nt,?
CCc1sc(Nc2cccc(C)c2)nc1-c1cc2cccc(OC)c2oc1=O,7.6µM*,nt,nt,nt,nt,nt
COC(=O)c1cc2c(=O)c3ccccc3oc2nc1C,11µM*,?,?,nt,nt,2.2µM*
CC(=O)Nc1sc(NC(=O)c2ccc(C)cc2)nc1-c1cccs1,-14%,-7%,7%,2%,11µM*,-3%
Cc1ccc2sc(NC(=O)c3ccc4c(c3)OCCO4)nc2c1C,2.7µM*,nt,nt,nt,nt,nt
COCCCNC(=O)c1c(NC(=O)Cc2coc3cc(C)ccc23)sc2c1CCCC2,-17%,nt,nt,nt,?,nt
O=C(Nc1cc(Cl)ccc1O)c1cc(-c2ccco2)on1,?,18%,21µM*,nt,nt,24%
N#Cc1c(NC(=O)COC(=O)c2ccc(S(=O)(=O)N3CCCC3)cc2)sc2c1CCCCC2,15%,13%,?,nt,nt,3%
CC1CCc2c(sc(NC(=O)CSc3nnc(-c4ccccc4)o3)c2C#N)C1 (centres undefined),2%,1%,9%,1%,9%,-2%
FC(F)(F)c1ccc(-c2noc(CN3CCCN(C4CCCCC4)CC3)n2)cc1,-1%,-6%,-7%,3%,nt,-1%
O=C(Nc1cc(Cl)cc(Cl)c1)c1cnn2cccnc12,-13%,20%,5%,1%,8%,2%
COC(=O)[C@@H](Cc1c[nH]c2ccccc12)NC(=O)c1cc(=O)[nH]c2ccccc12,0%,2%,-4%,nt,nt,-1%
CCCC[n+]1ccn(-c2nc3ccccc3nc2[N-]S(=O)(=O)c2cccs2)c1,5%,-9%,-2%,nt,nt,1%
CCCc1cc(=O)oc2cc(OCc3ccc(C(=O)O)cc3)ccc12,?,?,25%,nt,nt,?
O=C(c1cc2ccccc2o1)N(Cc1nnc(-c2ccccc2Cl)o1)C1CC1,30µM*,-1%,21µM*,nt,nt,-2%
COc1ccc(Cc2nnc(-c3ccccc3)o2)cc1,?,?,nt,1%,-13%,17%
Cc1ccc(S(=O)(=O)N2CCN(C(=O)CCn3cncn3)CC2)cc1C,1%,3%,0%,nt,nt,1%
NC(=O)c1ccccc1N/C=C/C(=O)c1ccc(Cl)cc1Cl,0.19µM*,0.5µM*,?,11µM*,1µM*,0.79µM*
CSc1ccc(/C=N/NC(=O)c2cccc(O)c2)cc1,4.3µM*,3.5µM*,?,?,?,?
CC(=O)Nc1sc(N/N=C/c2ccc(C)cc2)nc1-c1ccc(C)cc1,8.5µM*,4%,10%,nt,nt,7%
O=C(COC(=O)COc1ccccc1[N+](=O)[O-])Nc1ccc2c(c1)OCO2,nt,nt,4%,nt,nt,nt

# Bioassay records as filed in PubChem BioAssay.
